Sampled rows, rich in hits. Any-hit rate of the full collection: about 1.6%.
KCNQ2 pot: potentiators of rat KCNQ2 potassium channel. O88943. CHO-K1 KCNQ2, FluxOR thallium flux fluorescence; active compounds read high. B-score at 10 µM. 310,000 tested, 0.54% active. AID 2239;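 active = fluorescence ratio B-score at least 3 SD of library B-scores, with initial fluorescence B-score within 3 of them, cut at about 5.3 in these data; same plate scores as AID 2156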;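 note: B-score of peak minus minimum over baseline fluorescence ratio after K+ and Tl+ stimulus; positive B-score means potentiation of KCNQ2 with more thallium influx and brighter signal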
KCNQ2 inh: inhibitors of rat KCNQ2 potassium channel. O88943. CHO-K1 KCNQ2, FluxOR thallium flux, 20 min; active compounds read low. B-score at 10 µM. 310,000 tested, 1.1% active. AID 2156;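 active = fluorescence ratio B-score at most minus 3 library SDs, with starting brightness B-score within 2 library SDs, cut at about -5.5 in these data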
Kir21 conf inh: confirmation of mouse Kir2.1 potassium channel inhibitors. shares compounds with KCNQ2 pot. Tl flux remaining, % of negative control (active compounds read low), % at 10 µM. AID 2032. Kir2.1-expressing cells, FluxOR thallium flux fluorescence; active compounds read low. 2,300 tested, 41% active;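 active = Primary-screen hit whose thallium flux fell at least 3 control SD below untreated wells in both duplicates, with normal baseline fluorescence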;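 note: 0% = blank wells without stimulus and 100% = stimulated no-compound controls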
HEK293 Tl flux: counter-screen for Kir2.1 inhibitors: effect in parental HEK293 cells; FluxOR signal as % of negative control (100 = no effect), % at 10 µM; FluxOR thallium flux fluorescence; 0% = unstimulated blank wells; shares compounds with KCNQ2 pot; AID 2105; 2,300 tested, 19% active;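 active = dye signal at least 3 control SD above or below untreated wells in both duplicates, raw fluorescence within 3, either direction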;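 note: percent is based on the flux ratio of peak minus minimum fluorescence over baseline F0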
CHO-K1 Tl ctr: alters thallium flux in parental CHO-K1 cells, KCNQ2 counter-screen | AID 2282 | shares compounds with KCNQ2 pot | FluxOR thallium flux fluorescence; zero = vehicle mean+3SD, 100% = vehicle-minus-blank window | activity increase over 3SD of controls, % at 10 µM | 1,200 tested, 43% active;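 active = signal rise of at least 3 SD above the untreated control mean, in both duplicate wells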;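 note: counter screen of KCNQ2 potentiator hits so any rise reflects channel-independent effects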
KCNQ1 sel pot: tests whether KCNQ2 potentiators also act on human KCNQ1 | shares compounds with KCNQ2 pot | CHO KCNQ1 stable, FluxOR thallium flux fluorescence; beyond 3SD, as % of vehicle-control signal | activation over 3SD threshold, % at 10 µM | 1,200 tested, 28% active;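 active = fluorescence ratio rise of at least 3 SD of vehicle wells above their mean, in both replicate wells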;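 note: 0% = vehicle mean plus 3 SD and 100% = vehicle minus unstimulated blank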
KCNQ2 pot conf: rat KCNQ2 channel potentiator confirmation; shares compounds with KCNQ2 pot; CHO-KCNQ2 cells, FluxOR thallium flux fluorescence; potentiation, less the hit threshold, % at 10 µM; 1,200 tested, 68% active; AID 2287;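 active = fluorescence ratio rising 3 SD or more over the vehicle control mean in both replicates, plus primary screen hit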;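 note: peak minus minimum thallium fluorescence divided by baseline after K/Tl stimulus; 0% = vehicle mean plus 3 SD and 100% = vehicle minus unstimulated blank difference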
Kir2-1 sel: selectivity of KCNQ2 potentiators: effect on mouse Kir2.1 | shares compounds with KCNQ2 pot | HEK293 Kir2.1, FluxOR thallium flux fluorescence | activity over 3SD threshold, % at 10 µM | 1,200 tested, 2% active | AID 2345;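 active = fluorescence ratio rise of at least 3 SD above the vehicle-control mean, seen in both replicates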;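 note: 0% = vehicle mean plus 3 SD and 100% = vehicle minus no-stimulus blank window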
KCNQ2 W236L MoA: KCNQ2 potentiators acting on retigabine-insensitive rat KCNQ2 W236L mutant. 940 tested, 10% active. shares compounds with KCNQ2 pot. CHO KCNQ2-W236L, automated patch clamp current. current increase over 3SD of negative controls (%), active compounds read high, % at 25 µM. AID 2558;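 active = current increase at least 3 SD of the untreated controls above them in both duplicate recordings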
The depositor's hits bear a star.

How did COc1ccc(NC(=O)C(=O)NNC(=O)COc2ccc(Cl)cc2)c(OC)c1 do in these assays?
KCNQ2 pot: 10.2*; KCNQ2 inh: inactive; Kir21 conf inh: inactive; HEK293 Tl flux: 317.5%*; CHO-K1 Tl ctr: 0.6*; KCNQ1 sel pot: -31.2; KCNQ2 pot conf: 20.9*; Kir2-1 sel: -11.6; KCNQ2 W236L MoA: inactive

How did CCc1ccc(Nc2n[n+](-c3ccccc3)c(/C=C/c3ccccc3)s2)cc1 do in these assays?
KCNQ2 inh: inactive; Kir21 conf inh: 73.5%*; HEK293 Tl flux: inactive

What do the screens show for `CCCc1nc2sc3c(c2c(=O)n1NC(=O)CCC(=O)OC)CCCC3`?
KCNQ2 pot: 9.3*; KCNQ2 inh: inactive; Kir21 conf inh: inactive; HEK293 Tl flux: inactive; CHO-K1 Tl ctr: 6.2*; KCNQ1 sel pot: 3.4*; KCNQ2 pot conf: 31.4*; Kir2-1 sel: -25.3; KCNQ2 W236L MoA: inactive

Results for COc1cc(CNc2ccc3[nH]c(=O)[nH]c3c2)cc(Br)c1OCc1ccccc1F ?
KCNQ2 inh: inactive

How did O=C(Cn1c(=O)n(CC(=O)NCc2ccccc2)c2ccccc21)NCc1ccccc1 do in these assays?
KCNQ2 inh: inactive

Results for CN1CCN(c2ccc(Nc3ccnc4cc(Cl)ccc34)cc2)CC1 ?
KCNQ2 inh: inactive; Kir21 conf inh: 58.5%*; HEK293 Tl flux: inactive

What do the screens show for `CC(=O)Nc1ccc(NC2CCCCC2NS(=O)(=O)c2ccc(Cl)cc2)cc1` (stereo not drawn)?
KCNQ2 inh: inactive

How did CC(C)CCn1c(SCC(=O)Nc2ccccc2C(F)(F)F)nc2nccnc2c1=O do in these assays?
KCNQ2 pot: 1.43; KCNQ2 inh: inactive

Results for O=C1CCN(Cc2ccccc2)N1 ?
KCNQ2 pot: 0.72; KCNQ2 inh: inactive

Results for CCOC(=O)CSC1=C(C#N)C(c2ccc3c(c2)OCO3)CC(=O)N1 (stereo not drawn) ?
KCNQ2 pot: 0.26; KCNQ2 inh: inactive

What do the screens show for `O=C(Cc1ccccc1)NCCSCc1ccc(Cl)cc1`?
KCNQ2 pot: 1.39; KCNQ2 inh: inactive

Results for COCC1CCN(C(=O)c2cc(COc3cc(C)c(Cl)c(C)c3)on2)C1 (stereo not drawn) ?
KCNQ2 pot: 1.53; KCNQ2 inh: inactive

How did O=c1c2cc(Br)ccc2nc(-c2ccc([N+](=O)[O-])cc2)n1O do in these assays?
KCNQ2 pot: 9.81*; KCNQ2 inh: inactive; Kir21 conf inh: inactive; HEK293 Tl flux: 383.0%*; CHO-K1 Tl ctr: -3.7; KCNQ1 sel pot: 64.6*; KCNQ2 pot conf: 50.6*; Kir2-1 sel: -19.3; KCNQ2 W236L MoA: inactive

Results for CC(NS(=O)(=O)c1ccc(Br)cc1)c1ccccc1 (stereo not drawn) ?
KCNQ2 inh: inactive; Kir21 conf inh: 47.0%*; HEK293 Tl flux: inactive

Results for Cc1ccccc1OCCSc1nnc(C)n1-c1ccccc1 ?
KCNQ2 inh: inactive; Kir21 conf inh: 46.0%*; HEK293 Tl flux: inactive

Results for CCCCNC(=S)NC(=O)c1ccc([N+](=O)[O-])cc1 ?
KCNQ2 pot: 8.79*; KCNQ2 inh: inactive; Kir21 conf inh: inactive; HEK293 Tl flux: 188.0%*; CHO-K1 Tl ctr: 2.5*; KCNQ1 sel pot: 14.1*; KCNQ2 pot conf: 10.3*; Kir2-1 sel: -12.9; KCNQ2 W236L MoA: inactive

What do the screens show for `Cc1[nH]c2ccccc2c1SCC(=O)N1CCCc2ccccc21`?
KCNQ2 inh: inactive; Kir21 conf inh: 54.5%*; HEK293 Tl flux: inactive

How did COC(=O)c1cccc(NC(=O)c2cc3sccc3n2C)c1 do in these assays?
KCNQ2 inh: inactive

Results for Cc1ccc(NC(=O)CN(C)CC(=O)Nc2ccc(N3CCOCC3)cc2)c([N+](=O)[O-])c1 ?
KCNQ2 inh: inactive

How did CCN(CCn1cccn1)C(=O)c1ccc2nc(Cc3ccc(OC)cc3)oc2c1 do in these assays?
KCNQ2 inh: inactive

Results for Cc1nn(-c2cccc(C(F)(F)F)c2)c(Cl)c1/C=N/Nc1cccc(C(=O)O)c1 ?
KCNQ2 pot: 9.87*; KCNQ2 inh: inactive; Kir21 conf inh: inactive; HEK293 Tl flux: inactive; CHO-K1 Tl ctr: -10.0; KCNQ1 sel pot: 29.9*; KCNQ2 pot conf: 98.5*; Kir2-1 sel: -35.8; KCNQ2 W236L MoA: 16.6%*

How did Cc1ccc(S(=O)(=O)N(C)C)cc1NC(=O)C(C)OC(=O)/C=C/c1cccs1 (stereo not drawn) do in these assays?
KCNQ2 inh: inactive

Results for Cc1ncc(CO)c(CNc2ccc(Oc3ccccc3)cc2)c1O ?
KCNQ2 pot: 1.14; KCNQ2 inh: inactive

Results for COc1cc(CNC(C)(C)CO)cc(Br)c1OCc1ccccc1 ?
KCNQ2 pot: 1.43; KCNQ2 inh: inactive

What do the screens show for `Cc1csc(NC(=O)c2ccc(S(=O)(=O)N3CCN(C)CC3)cc2)n1`?
KCNQ2 pot: 0.3; KCNQ2 inh: inactive

Results for N#Cc1c(C(F)(F)F)cc(-c2ccc(F)cc2)[nH]c1=O ?
KCNQ2 pot: 1.53; KCNQ2 inh: inactive

What do the screens show for `CCCCC1(CO)C(=O)N(c2ccccc2)N(c2ccccc2)C1=O`?
KCNQ2 pot: 0.29; KCNQ2 inh: inactive

Results for Cc1ccc(S(=O)(=O)NCCNc2ccc([N+](=O)[O-])cc2C(F)(F)F)cc1 ?
KCNQ2 inh: inactive

Results for COc1ccc(NC(=S)N2CCC(N(C)CC3CCCO3)CC2)cc1Cl (stereo not drawn) ?
KCNQ2 pot: 0.27; KCNQ2 inh: inactive

What do the screens show for `CC(C)(C)OC(=O)N1CCC[C@H]1c1nnc(SCc2ccc(Cl)cc2)o1`?
KCNQ2 inh: inactive; Kir21 conf inh: 52.0%*; HEK293 Tl flux: 68.5%*
